Measured values: the supplement of paper PMC7411054

test system: HepG2-GM130-SQSTM1; test: phenotypically active (imaging signature differs from DMSO and reproducible) at any of 0.3-9 uM (binary (1 = active, 0 = inactive)); higher = active; settings: treatment time: 24 h
Outline: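 Fifteen reporter lines derived from A549, HepG2 and WPMY1 cells by gene editing, carrying BFP for segmentation plus GFP and RFP/FusionRed markers, were exposed to 0.3, 1, 3 or 9 µM for 24 h in four wells each and imaged live. Live-cell features from each well were normalised to solvent control wells. A well set counted as deviating when ≥3 of 4 wells lay beyond the 95th percentile of control Euclidean distances, and as reproducible when the median replicate Pearson correlation exceeded the 95th percentile of non-replicates. Phenotypic activity was assigned only when both criteria were met.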

Phenotypically active, inactive:
COc1ccc(CNC(=O)Nc2ncc([N+](=O)[O-])s2)cc1 0, CC(C)(C)c1ccc2cc(C#N)c(C#N)cc2c1 0, CC(C)OC(=O)c1cc2c(OCC(O)CNC(C)(C)C)cccc2[nH]1 (stereo not given) 0, CCCCOc1cc(C(=O)NCCN(CC)CC)c2ccccc2n1 [cinchocaine] 0, Clc1ccccc1C(c1ccccc1)(c1ccccc1)n1ccnc1 [Clotrimazole] 0, CCCNCC(O)COc1ccccc1C(=O)CCc1ccccc1 (stereo not given) [propafenone] 0, O=C(O)[C@@H]1[C@H]2C[C@H]3c4[nH]c5ccccc5c4CCN3C[C@@H]2CC[C@@H]1O [Yohimbinic acid monohydrate] 0, COc1cc2ncnc(Nc3ccc(Cl)cc3F)c2cc1OC 0, Cc1ccc(NC(=O)c2cccc(N(C)C)c2)cc1NC(=O)c1ccc(O)cc1 0, COc1cc2c(cc1OCCCN1CCCC1)N=C(N)C21CCC1 0, CC#CC(=O)N1CCC[C@H]1c1nc(-c2ccc(C(=O)Nc3ccccn3)cc2)c2c(N)nccn12 [acalabrutinib] 0, CN1[C@@H]2CC[C@H]1C[C@@H](OC(c1ccccc1)c1ccccc1)C2 [benztropine] 0

Phenotypically active, active:
COc1c(C=O)c(O)cc2c1C(=O)c1ccccc1C2=O [Damnacanthal] 1, C[C@H]1Oc2cc(cnc2N)-c2c(nn(C)c2C#N)CN(C)C(=O)c2ccc(F)cc21 1, COc1ccccc1OCCNCC(O)COc1cccc2[nH]c3ccccc3c12 (stereo not given) [Carvedilol] 1, O=S(=O)(c1cccc2cnccc12)N1CCCNCC1 [fasudil] 1, CSc1ccc2c(c1)N(CCC1CCCCN1C)c1ccccc1S2 (stereo not given) [thioridazine] 1, COc1cc(N2CCC(N)CC2)ccc1Nc1ncc(Cl)c(-c2c[nH]c3ccccc23)n1 1, Cc1noc(C)c1-c1ccc2c(c1)nc(CCc1ccc(OCCCN(C)C)cc1)n2CCN1CCOCC1 1, Cc1cc(Nc2ccc(NC(=O)c3ccc(Nc4ccnc5ccccc45)cc3)cc2)nc(N)n1 1, Cc1ccc(NC2=CC(=O)c3sc(C)nc3C2=O)cc1 [Ryuvidine] 1, C[C@]1(O)C[C@@H](c2nc(-c3ccc4ccc(-c5ccccc5)nc4c3)c3c(N)nccn32)C1 [linsitinib] 1, O=C(O)C[C@H](O)C[C@H](O)/C=C/c1c(C2CC2)nc2ccccc2c1-c1ccc(F)cc1 [Pitavastatin calcium] 1, NC(=O)c1cccc(-c2cc(Nc3ccc(OC(F)(F)F)cc3)ncn2)c1 1, NS(=O)(=O)c1nn2cc(-c3ccccc3)nc2s1 1
